Measured values as given in paper PMC5540273 (PLoS ONE, 2017).

How the values were obtained:
Conditions in all cases: concentration: 1 μM, replicates: in singlicate; n = 1
MST2 = system: T1, MST2
T1 construct: gene STK3

MST3 = system: T2, MST3
T2 construct: gene STK24

MST4 = system: MST4
MTOR = system: MTOR
MUSK = system: MUSK
MYLK2 = system: MYLK2
MYLK4 = system: MYLK4
MYLK = system: MYLK
MYO3A = system: MYO3A
MYO3B = system: MYO3B
NDR1 = system: T3, NDR1
T3 construct: gene STK38

NDR2 = system: NDR2
NEK10 = system: NEK10
NEK11 = system: NEK11
NEK1 = system: NEK1
NEK2 = system: NEK2
NEK3 = system: NEK3
NEK4 = system: NEK4
NEK5 = system: NEK5
NEK6 = system: NEK6
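Also: KINOMEscan kinase panel screen.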

| SMILES | %Inh (MST2) | %Inh (MST3) | %Inh (MST4) | %Inh (MTOR) | %Inh (MUSK) | %Inh (MYLK2) | %Inh (MYLK4) | %Inh (MYLK) | %Inh (MYO3A) | %Inh (MYO3B) | %Inh (NDR1) | %Inh (NDR2) | %Inh (NEK10) | %Inh (NEK11) | %Inh (NEK1) | %Inh (NEK2) | %Inh (NEK3) | %Inh (NEK4) | %Inh (NEK5) | %Inh (NEK6) |
| --- | --- | --- | --- | --- | --- | --- | --- | --- | --- | --- | --- | --- | --- | --- | --- | --- | --- | --- | --- | --- |
| O=C(Nc1n[nH]c2nc(-c3nccs3)c(Br)cc12)C1CCCC1 [SB-742609] | 0% | 0% | 6% | 11% | 31% | 90% | 27% | 0% | 0% | 0% | 0% | 0% | 15% | 0% | 0% | 0% | 14% | 38% | 0% | 0% |
| Cc1cccc(-c2nc(C)cc(Nc3ccncc3)n2)n1 [GSK257997] | 0% | 0% | 0% | 13% | 0% | 16% | 9% | 5% | 6% | 0% | 7% | 0% | 27% | 0% | 0% | 0% | 0% | 0% | 20% | 0% |
| Cc1csc(-c2nc(Nc3ccncc3)c3ccccc3n2)n1 [GW869640] | 0% | 11% | 40% | 74% | 11% | 5% | 0% | 26% | 2% | 36% | 27% | 25% | 17% | 9% | 0% | 0% | 19% | 28% | 0% | 4% |
| Cn1ccc2ncnc(Oc3ccc(NC(=O)Nc4ccccc4)cc3)c21 | 0% | 0% | 0% | 16% | 14% | 2% | 0% | 3% | 5% | 28% | 9% | 0% | 18% | 0% | 0% | 3% | 12% | 0% | 0% | 0% |
| Clc1cc(Cl)cc(Nc2ccnc(Nc3cc(Cl)cc(Cl)c3)n2)c1 [GSK175726] | 20% | 9% | 0% | 18% | 2% | 11% | 13% | 21% | 10% | 3% | 21% | 11% | 4% | 8% | 1% | 4% | 16% | 0% | 23% | 0% |
| O=C(Nc1ccc2c(c1)OCO2)NC1CCN(c2ccnc(Nc3ccc(F)cc3)n2)C1 (stereo not shown) [GSK1379724] | 0% | 0% | 0% | 5% | 2% | 1% | 0% | 0% | 24% | 0% | 0% | 0% | 11% | 0% | 0% | 0% | 17% | 20% | 25% | 0% |
| Cc1ccc(C(=O)Nc2ccc(Nc3ccnc4cc(-c5ccccn5)ccc34)cc2O)cc1.Cl [GW440146] | 0% | 0% | 0% | 17% | 14% | 6% | 0% | 5% | 11% | 0% | 6% | 0% | 0% | 2% | 0% | 0% | 0% | 14% | 0% | 0% |
| O=C(O)COc1ncnc2cc(-c3ccc4[nH]ncc4c3)sc12 | 40% | 24% | 0% | 14% | 9% | 31% | 22% | 7% | 0% | 0% | 24% | 0% | 48% | 1% | 0% | 0% | 87% | 10% | 25% | 22% |
| COC(=O)c1c(-c2ccccc2)c2cc(OC)ccc2c(=O)n1Cc1ccccc1 | 26% | 20% | 0% | 0% | 11% | 0% | 8% | 0% | 9% | 0% | 0% | 3% | 0% | 0% | 7% | 9% | 16% | 11% | 0% | 0% |
| CCCc1ccc(S(=O)(=O)NC2CCN(c3ccnc(Nc4ccc(F)cc4)n3)C2)cc1 (stereo not shown) [GSK1379715] | 0% | 0% | 0% | 0% | 8% | 0% | 0% | 0% | 11% | 0% | 0% | 0% | 3% | 1% | 88% | 0% | 4% | 5% | 10% | 0% |
| Cc1cccc(-c2nc(-c3ccc(S(C)(=O)=O)cc3)sc2-c2ccnc(NCCc3ccccc3)c2)c1 | 4% | 0% | 32% | 0% | 0% | 14% | 12% | 0% | 10% | 0% | 1% | 0% | 14% | 0% | 0% | 0% | 30% | 0% | 2% | 0% |
